From PubChem BioAssay
TLR9-MyD88 inh: TLR9-MyD88 interaction inhibition; Q9NR96+Q99836; CHO BLA complementation TLR9-MyD88, CCF4 FRET ratio; inhibition, % at 4.98 µM; 0.21% of 340,000 active; AID 504734;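 active = inhibition above the mean over all tested compounds plus 3 SD, cut at about 21% in these data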;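 also: 0% = DMSO only wells and 100% = clavulanate BLA inhibitor control wells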
TLR4-MyD88 BLA: blocks binding of human TLR4 to MyD88; 0.18% of 200,000 active; HeLa CL3-4 TLR4/MyD88 BLA complementation, FRET ratio; inhibition, % at 8.4 µM; AID 861; O00206+Q99836; in the data active = inhibition above about 25%;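 also: 0% = vehicle and 100% = reference inhibitor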
IDE act: IDE (human) activation, cell-based | P14735 | HEK cells, FAbeta-B cleavage, fluorescence polarization; 0% vehicle, 100% cell-free pure enzyme wells | activation, % at 5.96 µM | 0.073% of 340,000 active | AID 493087;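 active = activation above the mean of all tested compounds plus 3 SD, set per screening campaign, cut at about 17% in these data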
Target sequence (P14735 whole entry, looked up): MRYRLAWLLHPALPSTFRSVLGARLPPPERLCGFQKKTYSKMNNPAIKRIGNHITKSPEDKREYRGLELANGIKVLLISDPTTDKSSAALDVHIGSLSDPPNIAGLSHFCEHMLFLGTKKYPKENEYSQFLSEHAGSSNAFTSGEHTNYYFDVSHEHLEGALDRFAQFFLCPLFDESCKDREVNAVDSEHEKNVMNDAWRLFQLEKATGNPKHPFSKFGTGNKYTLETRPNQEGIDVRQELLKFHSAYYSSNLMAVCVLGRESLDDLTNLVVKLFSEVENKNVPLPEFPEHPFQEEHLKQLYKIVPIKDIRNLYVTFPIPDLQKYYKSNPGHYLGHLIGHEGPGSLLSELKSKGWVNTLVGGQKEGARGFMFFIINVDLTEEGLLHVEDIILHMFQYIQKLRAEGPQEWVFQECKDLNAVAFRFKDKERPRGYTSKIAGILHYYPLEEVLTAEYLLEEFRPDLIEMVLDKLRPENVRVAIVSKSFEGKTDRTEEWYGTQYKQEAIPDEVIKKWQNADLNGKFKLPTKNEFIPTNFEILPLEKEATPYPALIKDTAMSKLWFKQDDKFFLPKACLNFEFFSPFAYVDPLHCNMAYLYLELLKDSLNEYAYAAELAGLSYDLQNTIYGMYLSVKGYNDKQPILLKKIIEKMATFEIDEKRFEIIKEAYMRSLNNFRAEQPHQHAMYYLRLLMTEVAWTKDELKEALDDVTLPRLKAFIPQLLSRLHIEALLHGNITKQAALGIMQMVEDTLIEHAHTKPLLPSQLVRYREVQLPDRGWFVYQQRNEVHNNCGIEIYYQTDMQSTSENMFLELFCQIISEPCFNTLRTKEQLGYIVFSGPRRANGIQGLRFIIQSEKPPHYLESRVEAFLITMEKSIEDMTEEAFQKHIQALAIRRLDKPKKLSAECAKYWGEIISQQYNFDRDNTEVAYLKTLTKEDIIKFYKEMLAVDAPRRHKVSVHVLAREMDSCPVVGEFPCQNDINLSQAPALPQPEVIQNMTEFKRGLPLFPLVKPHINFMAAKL
IDE cell inh: inhibitors of human insulin-degrading enzyme in cells | HEK cells, FAbetaB cleavage, fluorescence polarization | 0.41% of 320,000 active | AID 434962 | inhibition, % at 5.59 µM | P14735;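 active = percent inhibition above the average of all tested compounds plus 3 SD, set per screening campaign, cut at about 16% in these data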;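 also: IDE supplied by intact live HEK cells; FP after avidin binding of uncleaved biotin substrate so inhibition keeps polarization high; 0% = DMSO wells and 100% = 60 µM reference IDE inhibitor Ii1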
NOD2 RIPK2 PPI: inhibitors of human NOD2-RIPK2 interaction. 0.38% of 360,000 active. CHO BLA complementation NOD2-RIPK2, CCF4 ratio. AID 624267. inhibition, % at 4.98 µM; in the data active = inhibition above about 21%;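 also: 0% = vehicle only and 100% = reference blocker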
IDE inh confirm: confirmation of human insulin-degrading enzyme inhibitors in cells; 51% of 1,200 active; inhibition, % at 5.59 µM; HEK cells, FAbetaB cleavage, fluorescence polarization; shares compounds with IDE cell inh;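 active = mean inhibition across triplicate wells above the cutoff set by the earlier primary insulin-degrading enzyme screen, cut at about 16% in these data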;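 also: 0% = DMSO wells and 100% = 60 µM reference IDE inhibitor Ii1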
HEK cytotox: HEK cell cytotoxicity, counter-screen for IDE inhibitors; shares compounds with IDE cell inh; HEK293 cytotoxicity, ATP luminescence; inhibition, % at 5.59 µM; 28% of 1,200 active; AID 449730; in the data active = inhibition above about 22%;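 also: 0% = vehicle wells and 100% = reference cytotoxic drug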
An asterisk follows results filed as active; . = no result given. A selection: hits, their analogues and other compounds. The true share with any hit is near 0.86%.

SMILES	TLR9-MyD88 inh	TLR4-MyD88 BLA	IDE act	IDE cell inh	NOD2 RIPK2 PPI	IDE inh confirm	HEK cytotox
COc1ccc2nc(/C(C#N)=C\c3ccc(Oc4ccc([N+](=O)[O-])cn4)cc3)[nH]c2c1	6	0	-5	5	13	.	.
CCCC(=O)N1CCN(c2nc3ccc(Br)cc3s2)CC1	-2	.	-9	15	-8	.	.
O=C(C[n+]1ccccc1)c1ccc(-c2ccccc2)cc1	-7	-8	-9	7	6	.	.
CCOC(=O)N1CCN(C(=O)c2cccn3c(=O)c4cc(Cl)ccc4nc23)CC1	1	3	-7	16*	3	8	4
CC(=Nc1ccccc1O)c1sc2ccccc2c1O	0	.	-89	84*	-8	96*	10
COC(=O)C(CCCN1C(=O)c2ccccc2C1=O)(NC(C)=O)c1nn[nH]n1 (stereo not drawn)	-4	-13	-8	2	-3	.	.
CN(C)S(=O)(=O)c1ccc(C(=O)OCc2nnc(-c3ccccc3)o2)cc1	-2	.	2	8	-3	.	.
COc1cccc(C(=O)Nc2ccc(-c3nnc(-c4ccco4)o3)cc2)c1	1	3	-9	22*	0	9	23*
O=C(Nc1ccccc1)[C@@H]1CC=C[C@@H]2CCN(C3CCCCC3)C(=O)[C@@H]21	-5	.	2	2	-17	.	.
NC(=O)c1ccsc1NC(=O)CSc1nnc2ccccn12	1	6	-4	-2	-1	.	.
O=S(=O)(c1ccc(Cl)cc1)c1cnc(-c2cccnc2)nc1-c1ccccc1	-2	0	2	-1	-8	.	.
CC(=O)Nc1ccc(S(=O)(=O)Nc2ccc3c(c2)OCCO3)cc1Cl	.	.	.	8	-18	.	.
CC(=O)N(C(C)=O)N1C(=O)c2cccc3c(N4CCOCC4)ccc(c23)C1=O	4	9	-1	17*	-14	6	19
O=C(CSc1nccc(=O)[nH]1)Nc1cc(C(F)(F)F)ccc1N1CCOCC1	3	.	-1	-3	-16	.	.
Brc1ccc2[nH]c3c(N4CCc5ccccc5C4)ncnc3c2c1	.	13	.	55*	.	41*	66*
CCc1nnc(NC(=O)CSc2nc3c(c(=O)n2C)SC(C)C3)s1 (stereo not drawn)	-2	-8	-30	17*	-7	11	5
Nc1c(C(=O)c2ccccc2)sc2nsc(SCCN3CCOCC3)c12	.	.	.	29*	12	61*	58*
Cc1cc(C)c2c(=O)n(CC(=O)Nc3cccc(F)c3)sc2n1	2	.	-56	21*	-2	8	113*
COc1ccc(C(=O)N2CCc3ccccc32)cc1S(=O)(=O)N1CCOCC1	-3	.	4	1	6	.	.
Cc1cc([N+](=O)[O-])cc(C)c1OCC(=O)N/N=C/c1ccc(OC(=O)c2ccccc2)cc1	2	-13	-25	20*	14	6	8
CCn1c(COc2ccc(C)cc2)nnc1SCc1ccc(C#N)cc1	5	10	0	18*	-3	8	13
C/C(Cn1cnc([N+](=O)[O-])n1)=N/NC(=O)COc1ccccc1Cl	5	8	-1	-2	0	.	.
CC(=O)Nc1ccc(NC(=O)C(C)OC(=O)/C(C#N)=C/c2ccc(N(C)C)cc2)cc1 (stereo not drawn)	-7	.	-35	10	1	.	.
CCN1/C(=C\C=C(C(C)=O)C(C)=O)Sc2ccccc21	8	-5	-53	35*	4	50*	9
CCOC(=O)c1c(NC(C)=O)sc2c1CCN(Cc1ccccc1)C2	0	.	-2	2	10	.	.
SMILES	TLR9-MyD88 inh	TLR4-MyD88 BLA	IDE act	IDE cell inh	NOD2 RIPK2 PPI	IDE inh confirm	HEK cytotox
CCS(=O)(=O)c1ncc(Cl)c(C(=O)Nc2ccc(S(=O)(=O)N3CCCC(C)C3)cc2)n1 (stereo not drawn)	2	.	-12	5	14	.	.
O=C(CSc1nnc(CNC(=O)c2c(F)cccc2F)o1)Nc1ccc2c(c1)OCO2	-1	.	1	2	-3	.	.
Cc1cc2nc(N3CCN(C(=O)c4ccco4)CC3)sc2cc1C	0	.	-12	22*	7	5	26*
Cc1cc(C)cc(NC(=O)Nn2cnnc2)c1	-7	.	0	.	-1	.	.
C=CCc1cc(C)ccc1OCCCC(C(=O)OCC)C(=O)OCC	-5	1	3	0	3	.	.
Cc1cccc(N2CCN(C(=O)c3cccc(N4CCCC4=O)c3)CC2)c1C	3	.	-18	19*	-6	12	12
COc1ccc(CCNc2cn[nH]c(=O)c2Cl)cc1OC	-1	8	-3	-11	9	.	.
O=C(O)c1cccc(-n2sc3ccccc3c2=O)c1	0	.	-23	93*	4	97*	8
Cc1csc2ncnc(NNC(=O)c3ccc(Cl)cc3)c12	-4	.	-1	17*	-2	5	34*
COc1ccc(C(CC(=O)N2CCCC2)c2ccc(F)cc2)cc1 (stereo not drawn)	-3	.	-6	17*	9	10	10
CN(Cc1ccccc1)C(=O)c1ccccc1NC(=O)c1ccccc1	-3	-8	1	1	-2	.	.
CCCCc1n[nH]c2c1C(=O)CC(C)(C)C2	-10	1	1	6	-3	.	.
N=c1oc2ccc(Cl)cc2cc1C(=O)NC1CCCCCC1	7	.	12	3	2	.	.
N#C/C(=C\c1ccc(N2CCOCC2)o1)C(=O)NCCc1ccccc1	4	13	-140	72*	-3	78*	8
CC(=O)CC[N+](C)(C)C	-2	.	4	.	4	.	.
CCOc1ccc2[nH]c(=O)c(CN(Cc3cccs3)C(CC)c3nnnn3C(C)(C)CC)cc2c1 (stereo not drawn)	-7	6	3	.	-9	.	.
CC(=Nc1cccc(C)c1)c1sc2ccccc2c1O	-1	1	-26	16*	1	29*	8
Brc1ccc2[nH]c3c(NCc4ccccn4)ncnc3c2c1	.	.	.	64*	-9	38*	22*
COCCNC(=O)/C(C#N)=C/c1ccc(N2CCOCC2)o1	4	0	-16	16*	-3	16	7
CCCCCCN1C=CC(=C/C=C(\C#N)C(=O)OCC)C=C1	-2	8	-114	165*	-3	121*	21
CCOc1ccc(/C=C2\SC(=S)NC2=O)cc1OC	0	-2	3	0	14	.	.
Cc1ccc2nc(/C(C#N)=C/c3ccc(-c4ccccc4C(=O)O)o3)[nH]c2c1	2	.	-74	85*	10	115*	13
